From the supplement of paper PMC10849652
The full data set covers some 8,800 targets. This sample favours those with a hit. About 0.5% of all pairs of compound and target were hits.

What was measured:
Assay in all cases: log2 fold change, soluble protein after heating vs DMSO (PISA); higher = thermal stabilisation; K562 lysate, 10 uM; active = over 0.2 and 3.5 SD of the protein, either way, in both replicates (recomputed)
[1] = compound: NCC(=O)Nc1ccc(-n2nc(C(F)(F)F)cc2-c2ccc3c(ccc4ccccc43)c2)cc1
Outline: (§1)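 Log-two fold change in thermal stability relative to solvent controls is reported from duplicates. For each sample, crude K562 extract from dounce-homogenised pellets in PBS pH 7.4 with 1 mM MgCl2, at 1 mg/mL protein, was treated with 10 μM compound for 30 min. Aliquots heated for 3 min across 48°C-58°C were pooled, brought to 0.5% NP-40 at 4°C and cleared at 21,000xg for 90 min. The supernatant was quantified by TMTpro 16plex LC-MS/MS with channel sums equalised.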

vorinostat = compound: O=C(CCCCCCC(=O)Nc1ccccc1)NO [vorinostat]
Outline: as §1

silmitasertib = compound: O=C(O)c1ccc2c(c1)nc(Nc1cccc(Cl)c1)c1ccncc12 [silmitasertib]
Outline: as §1

[2] = compound: O=C1NC(=O)C(c2cnc3ccccn23)=C1c1cn2c3c(cc(F)cc13)CN(C(=O)N1CCCCC1)CC2
Outline: as §1

entospletinib = compound: c1cn2cc(-c3ccc4cn[nH]c4c3)nc(Nc3ccc(N4CCOCC4)cc3)c2n1 [entospletinib]
Outline: as §1

Measured: log2 fold change

DYNC1I2 isoform 2 (UniProt Q13409)
inactive: [1] 0.138 | vorinostat 0.07 | silmitasertib 0.008 | [2] 0.054 | entospletinib 0.039

FAM98A (UniProt Q8NCA5)
inactive: [1] 0.027 | silmitasertib 0.005 | [2] 0.01 | entospletinib 0.006
active: vorinostat -0.558

FAM114A2 (UniProt Q9NRY5)
inactive: [1] -0.056 | vorinostat 0.262 | silmitasertib -0.015 | [2] -0.034 | entospletinib 0

EDARADD (UniProt Q8WWZ3)
Chain of UniProt Q8WWZ3 (Q8WWZ3 whole entry, looked up): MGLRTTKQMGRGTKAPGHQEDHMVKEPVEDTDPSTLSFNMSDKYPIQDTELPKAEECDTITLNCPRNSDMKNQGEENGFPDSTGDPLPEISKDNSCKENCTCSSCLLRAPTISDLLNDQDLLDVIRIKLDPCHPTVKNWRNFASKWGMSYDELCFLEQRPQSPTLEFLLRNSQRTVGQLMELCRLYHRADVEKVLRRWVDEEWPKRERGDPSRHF
inactive: [1] 0.022 | vorinostat -0.168 | silmitasertib 0.02 | [2] -0.05 | entospletinib -0.057

ENSA isoform 3 (UniProt O43768)
Chain of UniProt O43768 (O43768 whole entry, looked up): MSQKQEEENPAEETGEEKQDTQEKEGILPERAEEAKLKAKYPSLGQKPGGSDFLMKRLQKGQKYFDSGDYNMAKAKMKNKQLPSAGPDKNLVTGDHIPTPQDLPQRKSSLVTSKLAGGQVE
inactive: [1] -0.029 | vorinostat 0.144 | silmitasertib -0.019 | [2] 0.003 | entospletinib -0.014

DSTN (UniProt P60981)
inactive: [1] -0.012 | silmitasertib 0.014 | [2] -0.031 | entospletinib -0.021
active: vorinostat -0.34

FYCO1 isoform 4 (UniProt Q9BQS8)
inactive: [1] -0.002 | vorinostat -0.002 | silmitasertib 0.047 | [2] 0.033 | entospletinib -0.002

DUSP22 isoform 2 (UniProt Q9NRW4)
Chain of UniProt Q9NRW4 (Q9NRW4 whole entry, looked up): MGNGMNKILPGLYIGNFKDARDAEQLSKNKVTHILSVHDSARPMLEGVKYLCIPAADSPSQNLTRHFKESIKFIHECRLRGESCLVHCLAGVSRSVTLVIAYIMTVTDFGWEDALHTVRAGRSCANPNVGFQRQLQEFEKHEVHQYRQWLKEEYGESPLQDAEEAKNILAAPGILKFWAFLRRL
inactive: [1] -0.025 | vorinostat -0.102 | silmitasertib 0.002

FNTB (UniProt P49356)
Chain of UniProt P49356 (P49356 whole entry, looked up): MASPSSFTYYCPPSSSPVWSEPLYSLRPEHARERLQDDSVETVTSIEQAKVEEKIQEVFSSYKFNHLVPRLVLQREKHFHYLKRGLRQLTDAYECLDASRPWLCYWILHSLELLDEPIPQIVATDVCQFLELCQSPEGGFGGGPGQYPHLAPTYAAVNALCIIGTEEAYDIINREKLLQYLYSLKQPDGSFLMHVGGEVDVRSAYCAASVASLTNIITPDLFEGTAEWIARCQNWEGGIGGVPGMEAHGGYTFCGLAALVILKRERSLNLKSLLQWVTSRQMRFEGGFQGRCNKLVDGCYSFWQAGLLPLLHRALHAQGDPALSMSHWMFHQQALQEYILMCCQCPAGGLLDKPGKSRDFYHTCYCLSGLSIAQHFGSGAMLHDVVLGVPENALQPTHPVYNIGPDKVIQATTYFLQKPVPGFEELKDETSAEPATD
inactive: [1] 0.03 | vorinostat 0.03 | silmitasertib -0.018 | [2] -0.032 | entospletinib -0.048

ERBIN isoform 8 (UniProt Q96RT1)
inactive: [1] -0.016 | vorinostat -0.008 | silmitasertib -0.001 | [2] -0.017 | entospletinib -0.002

DYRK1A (UniProt Q13627)
inactive: [1] 0.021 | vorinostat -0.253 | [2] 0.01 | entospletinib 0.005
active: silmitasertib 0.247

GGT7 (UniProt Q9UJ14)
inactive: [1] -0.094 | silmitasertib -0.017 | [2] 0.015 | entospletinib -0.056
active: vorinostat 0.244

FAT2 (UniProt Q9NYQ8)
inactive: [1] 0.393 | vorinostat 0.001 | silmitasertib 0.098 | [2] 0.178 | entospletinib 0.162

EHD2 (UniProt Q9NZN4)
inactive: [1] 0.005 | silmitasertib 0.073 | [2] 0.018 | entospletinib 0.032
active: vorinostat -0.282

FTL (UniProt P02792)
inactive: [1] -0.064 | vorinostat 0.018 | silmitasertib 0.057 | [2] 0.011 | entospletinib -0.151

EXOC1 (UniProt Q9NV70)
active: vorinostat -0.45
inactive: [1] -0.019 | silmitasertib 0.075 | [2] -0.019 | entospletinib 0.019

FECH isoform 2 (UniProt P22830)
inactive: [1] -0.185 | vorinostat -0.401 | silmitasertib -0.03 | [2] -0.021 | entospletinib 0.977

FBRSL1, A0A3B3IRR3
inactive: [1] 0.043 | vorinostat 0.142 | silmitasertib -0.013 | [2] 0.069 | entospletinib -0.087

EEF1A1, A0A087WVQ9
inactive: [1] -0.025 | silmitasertib -0.002 | [2] -0.022 | entospletinib 0.015
active: vorinostat -0.541

GFPT1 (UniProt Q06210)
inactive: [1] 0.034 | silmitasertib 0.004 | [2] 0.012 | entospletinib 0.019
active: vorinostat -0.409

FOXJ3 (UniProt Q9UPW0)
inactive: [1] -0.016 | silmitasertib 0.114 | [2] 0.019 | entospletinib 0.022
active: vorinostat -0.24

ELAVL4 (UniProt P26378)
active: vorinostat -0.402
inactive: [1] 0.016 | silmitasertib -0.046 | [2] 0.004 | entospletinib -0.067

ERLIN2 (UniProt O94905)
inactive: [1] -0.012 | vorinostat 0.032 | silmitasertib 0.019 | [2] -0.005 | entospletinib 0.016

FAM53B (UniProt Q14153)
Chain of UniProt Q14153 (Q14153 whole entry, looked up): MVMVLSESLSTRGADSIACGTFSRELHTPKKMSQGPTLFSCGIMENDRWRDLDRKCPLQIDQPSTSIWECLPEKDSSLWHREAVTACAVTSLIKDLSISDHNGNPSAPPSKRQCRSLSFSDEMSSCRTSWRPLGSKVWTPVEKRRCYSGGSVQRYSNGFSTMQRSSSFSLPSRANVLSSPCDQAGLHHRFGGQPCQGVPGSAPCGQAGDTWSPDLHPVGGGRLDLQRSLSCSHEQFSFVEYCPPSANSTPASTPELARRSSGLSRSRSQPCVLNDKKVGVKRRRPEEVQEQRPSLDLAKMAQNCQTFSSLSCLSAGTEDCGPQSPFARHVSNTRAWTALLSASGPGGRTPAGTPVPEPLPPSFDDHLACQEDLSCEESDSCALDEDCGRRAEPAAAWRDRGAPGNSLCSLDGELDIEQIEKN
inactive: [1] 0.056 | vorinostat -0.06 | silmitasertib 0.049 | [2] 0.02 | entospletinib -0.003

EXOC5 (UniProt O00471)
inactive: [1] 0.036 | silmitasertib 0.036 | [2] 0.002 | entospletinib 0.025
active: vorinostat -0.293

FAM83A (UniProt Q86UY5)
inactive: [1] -0.049 | silmitasertib -0.034 | [2] -0.052 | entospletinib -0.002
active: vorinostat -0.417

GEMIN5 (UniProt Q8TEQ6)
Chain of UniProt Q8TEQ6 (Q8TEQ6 whole entry, looked up): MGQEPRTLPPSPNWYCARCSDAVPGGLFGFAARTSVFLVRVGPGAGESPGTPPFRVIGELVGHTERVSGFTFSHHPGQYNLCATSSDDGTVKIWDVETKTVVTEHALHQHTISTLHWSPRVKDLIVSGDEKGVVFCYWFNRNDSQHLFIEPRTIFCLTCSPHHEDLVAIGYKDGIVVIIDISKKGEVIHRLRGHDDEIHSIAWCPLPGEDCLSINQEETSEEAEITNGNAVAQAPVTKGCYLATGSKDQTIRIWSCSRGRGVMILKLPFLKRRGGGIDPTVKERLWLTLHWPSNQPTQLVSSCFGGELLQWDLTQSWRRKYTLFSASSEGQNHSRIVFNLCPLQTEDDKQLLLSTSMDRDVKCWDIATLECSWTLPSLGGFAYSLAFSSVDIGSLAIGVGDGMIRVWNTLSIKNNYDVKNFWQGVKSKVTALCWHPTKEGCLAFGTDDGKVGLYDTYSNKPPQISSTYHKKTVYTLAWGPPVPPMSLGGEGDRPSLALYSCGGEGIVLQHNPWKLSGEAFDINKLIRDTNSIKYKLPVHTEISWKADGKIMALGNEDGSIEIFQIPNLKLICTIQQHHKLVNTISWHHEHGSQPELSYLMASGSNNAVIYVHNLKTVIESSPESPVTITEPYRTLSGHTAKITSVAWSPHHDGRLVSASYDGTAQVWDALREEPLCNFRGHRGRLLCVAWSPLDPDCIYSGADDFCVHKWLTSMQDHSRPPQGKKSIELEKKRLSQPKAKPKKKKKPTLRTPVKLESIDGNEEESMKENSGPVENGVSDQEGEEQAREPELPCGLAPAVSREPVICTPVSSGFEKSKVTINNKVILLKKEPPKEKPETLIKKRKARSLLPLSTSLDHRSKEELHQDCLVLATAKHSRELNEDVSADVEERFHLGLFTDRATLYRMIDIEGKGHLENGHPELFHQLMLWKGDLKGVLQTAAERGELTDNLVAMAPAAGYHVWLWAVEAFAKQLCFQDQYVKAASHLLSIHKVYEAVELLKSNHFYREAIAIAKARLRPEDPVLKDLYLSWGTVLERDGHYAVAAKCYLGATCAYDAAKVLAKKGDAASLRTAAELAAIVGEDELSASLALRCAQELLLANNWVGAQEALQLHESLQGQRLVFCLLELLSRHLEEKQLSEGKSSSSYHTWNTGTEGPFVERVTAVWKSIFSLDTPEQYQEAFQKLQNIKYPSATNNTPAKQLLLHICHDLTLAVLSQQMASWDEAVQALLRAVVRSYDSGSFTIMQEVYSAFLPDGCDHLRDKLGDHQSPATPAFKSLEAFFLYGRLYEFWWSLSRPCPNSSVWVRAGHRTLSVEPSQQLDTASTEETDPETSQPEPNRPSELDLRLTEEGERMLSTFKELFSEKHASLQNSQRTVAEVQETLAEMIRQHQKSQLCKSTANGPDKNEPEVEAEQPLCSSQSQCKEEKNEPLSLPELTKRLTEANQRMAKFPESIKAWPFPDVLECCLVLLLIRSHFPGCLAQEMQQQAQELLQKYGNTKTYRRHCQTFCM
active: vorinostat -0.479
inactive: [1] 0 | silmitasertib 0.004 | [2] -0.001 | entospletinib 0.004

EDC4 (UniProt Q6P2E9)
active: vorinostat -0.453
inactive: [1] 0.045 | silmitasertib 0.011 | [2] 0.004 | entospletinib 0.02

ENO1, A0A2R8YEM5
inactive: [1] -0.032 | vorinostat 0.119 | silmitasertib -0.005 | [2] 0.017 | entospletinib 0.04

FANCI (UniProt Q9NVI1)
inactive: [1] 0.002 | silmitasertib 0.062 | [2] 0.018 | entospletinib 0.039
active: vorinostat -0.389

EMP3 (UniProt P54852)
Chain of UniProt P54852 (P54852 whole entry, looked up): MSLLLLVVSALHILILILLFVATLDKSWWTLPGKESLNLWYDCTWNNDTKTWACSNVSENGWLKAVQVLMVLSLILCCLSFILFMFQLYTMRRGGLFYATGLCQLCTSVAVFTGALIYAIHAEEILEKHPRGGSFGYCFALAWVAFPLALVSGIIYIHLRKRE
inactive: [1] 0.013 | vorinostat -0.022 | silmitasertib -0.05 | [2] -0.014 | entospletinib 0.144

ERLIN1 (UniProt O75477)
inactive: [1] -0.07 | vorinostat 0.063 | silmitasertib 0.064 | [2] 0.03 | entospletinib 0.023

FTSJ3 (UniProt Q8IY81)
inactive: [1] -0.034 | vorinostat 0.068 | silmitasertib 0.017 | [2] 0.012 | entospletinib -0.043

ERI1 (UniProt Q8IV48)
active: vorinostat -0.221
inactive: [1] -0.001 | silmitasertib -0.035 | [2] -0.017 | entospletinib 0.041

ESPL1 (UniProt Q14674)
inactive: [1] 0.027 | vorinostat -0.21 | silmitasertib 0.098 | [2] 0.057 | entospletinib -0.066

GABPB1 isoform 3 (UniProt Q06547)
active: vorinostat -0.41
inactive: [1] -0.012 | silmitasertib 0.08 | [2] 0.067 | entospletinib -0.024

EEF1AKNMT (UniProt Q8N6R0)
active: vorinostat -0.414
inactive: [1] -0.004 | silmitasertib 0.076 | [2] -0.005 | entospletinib 0.026

GAA (UniProt P10253)
inactive: [1] -0.038 | vorinostat -0.176 | silmitasertib -0.092 | [2] -0.056 | entospletinib 0.068

FAM76B (UniProt Q5HYJ3)
inactive: [1] -0.018 | vorinostat 0.026 | silmitasertib 0 | [2] 0.012 | entospletinib -0.014

GEMIN2 (UniProt O14893)
Chain of UniProt O14893 (O14893 whole entry, looked up): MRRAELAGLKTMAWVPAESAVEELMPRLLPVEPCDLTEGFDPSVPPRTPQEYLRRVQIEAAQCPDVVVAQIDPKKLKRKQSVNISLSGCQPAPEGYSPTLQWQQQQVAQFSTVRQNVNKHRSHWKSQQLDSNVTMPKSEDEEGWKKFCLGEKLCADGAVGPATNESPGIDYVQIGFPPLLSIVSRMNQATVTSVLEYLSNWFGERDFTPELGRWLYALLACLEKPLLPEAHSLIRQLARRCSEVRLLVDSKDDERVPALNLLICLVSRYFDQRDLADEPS
active: vorinostat -0.425
inactive: [1] 0.003 | silmitasertib 0.002 | [2] 0.04 | entospletinib -0.005

FKBP8 isoform 2 (UniProt Q14318)
active: vorinostat -0.219
inactive: [1] 0.024 | silmitasertib 0.001 | [2] -0.028 | entospletinib 0.018

ERCC4 (UniProt Q92889)
Chain of UniProt Q92889 (Q92889 whole entry, looked up): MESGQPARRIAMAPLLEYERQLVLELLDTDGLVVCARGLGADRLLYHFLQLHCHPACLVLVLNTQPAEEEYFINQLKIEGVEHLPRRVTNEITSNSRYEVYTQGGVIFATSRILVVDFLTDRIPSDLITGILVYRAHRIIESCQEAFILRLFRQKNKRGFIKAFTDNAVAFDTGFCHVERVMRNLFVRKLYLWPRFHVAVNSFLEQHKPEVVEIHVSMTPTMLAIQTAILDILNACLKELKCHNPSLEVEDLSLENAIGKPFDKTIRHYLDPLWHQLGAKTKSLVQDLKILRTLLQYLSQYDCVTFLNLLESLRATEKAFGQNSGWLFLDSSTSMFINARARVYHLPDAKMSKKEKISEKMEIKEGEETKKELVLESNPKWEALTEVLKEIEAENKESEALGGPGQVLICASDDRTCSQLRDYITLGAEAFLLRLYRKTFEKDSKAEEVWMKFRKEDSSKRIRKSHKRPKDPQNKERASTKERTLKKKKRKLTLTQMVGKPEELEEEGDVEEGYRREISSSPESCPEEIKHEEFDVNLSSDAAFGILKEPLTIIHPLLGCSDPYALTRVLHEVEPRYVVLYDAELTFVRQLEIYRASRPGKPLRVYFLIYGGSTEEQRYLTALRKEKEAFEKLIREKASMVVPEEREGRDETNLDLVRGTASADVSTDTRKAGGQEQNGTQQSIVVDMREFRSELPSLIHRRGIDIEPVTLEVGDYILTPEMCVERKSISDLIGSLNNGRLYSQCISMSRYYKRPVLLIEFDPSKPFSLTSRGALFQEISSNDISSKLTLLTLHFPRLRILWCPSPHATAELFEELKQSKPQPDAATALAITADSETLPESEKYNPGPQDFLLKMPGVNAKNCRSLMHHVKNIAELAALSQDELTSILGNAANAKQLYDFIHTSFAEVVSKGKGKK
active: vorinostat -0.241
inactive: [1] 0.026 | silmitasertib 0.002 | [2] -0.065 | entospletinib 0.021

FIG4 (UniProt Q92562)
active: vorinostat -0.517
inactive: [1] -0.037 | silmitasertib 0.017 | [2] 0.056 | entospletinib 0.052

GAMT (UniProt Q14353)
active: vorinostat -0.423
inactive: [1] -0.046 | silmitasertib -0.008 | [2] -0.049 | entospletinib -0.001

FMNL1 isoform 3 (UniProt O95466)
inactive: [1] 0.051 | silmitasertib -0.01 | [2] 0.071 | entospletinib -0.066
active: vorinostat -0.292

EXTL2 (UniProt Q9UBQ6)
Chain of UniProt Q9UBQ6 (Q9UBQ6 whole entry, looked up): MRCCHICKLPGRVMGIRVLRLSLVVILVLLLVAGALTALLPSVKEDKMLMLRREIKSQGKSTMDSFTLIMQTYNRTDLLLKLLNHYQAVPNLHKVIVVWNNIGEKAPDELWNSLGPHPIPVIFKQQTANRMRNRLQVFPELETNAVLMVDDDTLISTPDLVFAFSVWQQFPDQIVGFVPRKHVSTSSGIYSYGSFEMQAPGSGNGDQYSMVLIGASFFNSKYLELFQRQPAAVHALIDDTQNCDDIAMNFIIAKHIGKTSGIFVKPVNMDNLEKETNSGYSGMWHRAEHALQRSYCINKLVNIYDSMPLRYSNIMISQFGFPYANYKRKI
inactive: [1] -0.171 | vorinostat 0.189 | silmitasertib -0.053 | [2] 0.01 | entospletinib -0.036

FADS3 (UniProt Q9Y5Q0)
inactive: [1] 0.21 | vorinostat 0.247 | silmitasertib -0.126 | [2] 0.004 | entospletinib -0.185

GCN1 (UniProt Q92616)
inactive: [1] 0.01 | silmitasertib 0.114 | [2] 0.033 | entospletinib -0.011
active: vorinostat -0.374

GAPDH (UniProt P04406)
Chain of UniProt P04406 (P04406 whole entry, looked up): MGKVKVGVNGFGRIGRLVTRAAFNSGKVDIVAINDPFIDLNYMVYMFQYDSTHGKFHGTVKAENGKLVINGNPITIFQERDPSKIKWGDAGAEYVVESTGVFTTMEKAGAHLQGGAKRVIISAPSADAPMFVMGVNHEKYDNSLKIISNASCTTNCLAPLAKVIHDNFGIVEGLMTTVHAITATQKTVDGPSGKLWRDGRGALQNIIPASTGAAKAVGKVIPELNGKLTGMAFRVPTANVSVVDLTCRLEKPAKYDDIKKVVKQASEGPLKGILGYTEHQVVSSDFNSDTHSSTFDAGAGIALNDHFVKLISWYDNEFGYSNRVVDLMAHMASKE
inactive: [1] 0 | silmitasertib -0.033 | [2] 0.014 | entospletinib 0.003
active: vorinostat 0.309

FBXO30 (UniProt Q8TB52)
inactive: [1] -0.01 | silmitasertib 0.042 | [2] -0.019 | entospletinib 0.013
active: vorinostat -0.316

FANCD2 isoform 1 (UniProt Q9BXW9)
inactive: [1] 0.078 | silmitasertib -0.012 | [2] 0.008 | entospletinib -0.005
active: vorinostat -0.25

EAPP (UniProt Q56P03)
inactive: [1] -0.083 | vorinostat 0.029 | silmitasertib -0.086 | [2] 0.024 | entospletinib 0.024

EIF2AK2 (UniProt P19525)
inactive: [1] 0.021 | silmitasertib 0.038 | [2] -0.017 | entospletinib 0.068
active: vorinostat -0.415

FARSA (UniProt Q9Y285)
inactive: [1] -0.025 | silmitasertib 0.007 | [2] -0.006 | entospletinib 0.003
active: vorinostat 0.381
